Laboratory results reported in PubChem BioAssay AID720519 (National Center for Advancing Translational Sciences (NCATS), 2013).
Records with an inconclusive call do not appear. Where a call stands in place of a potency, no number is given. Activity calls are given as the source filed them. The call rests on the fitted dose curve; in most records, active means well fitted activation curve with a large enough effect; inconclusive means small, poorly fitted or top-dose-only effect; inactive means flat fitted curve, though single readings scatter.

Assay: qHTS for Inhibitors of Cell Surface uPA Generation: Confirmatory Assay for Cherry-picked Compounds
Outline: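 RAW 264.7 cells at 4000/well, incubated overnight, then treated with compounds. After 24 h at 37 C, viability was read by ATPlite luminescence. An increase in signal indicates blocked uPA-dependent LF entry.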
Potency means the concentration at half of the fitted maximal effect.

**Q.** For COc1cccc(NC(=O)c2nnn(CC(=O)Nc3cc(C)cc(C)c3)c2N)c1, which Potency is on record?
**A.** inactive

**Q.** Which Potency does the source give for Cc1ccc(S(=O)(=O)N2CCOCC2)cc1C(=O)OC1CCOC1=O (stereo not drawn) here?
**A.** inactive

**Q.** With O=C(NC[C@H]1CCCO1)c1cccc2c1C(=O)c1ccc(-c3ccc(F)cc3OCc3ccccc3)cc1S2(=O)=O as the compound, how does the Potency read?
**A.** inactive

**Q.** Which Potency does the source give for C=CCOC(=O)C1=C[C@@H](c2coc3ccccc3c2=O)C[C@@H](OCc2ccc(CO)cc2)O1 here?
**A.** inactive

**Q.** For CS(=O)(=O)N1CCC(C(=O)Nc2ccccc2)CC1, which Potency is on record?
**A.** inactive

**Q.** Which Potency does the source give for COc1ccc(C(C(=O)NC2CCCC2)N(C(=O)c2ccoc2C)c2ccc(C)c(C)c2)cc1 (stereo not drawn) here?
**A.** inactive

**Q.** For Cc1ccc([C@H]2C(C(=O)O)=CC[C@@H](c3cccc(C)c3)N2S(=O)(=O)c2ccc(C)cc2)cc1, which Potency is on record?
**A.** inactive

**Q.** With O=C(NC1CC1)C1CCCN(C(=O)NC2CCCCC2)C1 (stereo not drawn) as the compound, how does the Potency read?
**A.** inactive

**Q.** For COc1ccccc1-c1ccc(SCC(=O)NCCc2ccccc2)nn1, which Potency is on record?
**A.** inactive

**Q.** Which Potency does the source give for CCCN1CCN(CC(=O)Nc2nncs2)CC1 here?
**A.** inactive

**Q.** Which Potency does the source give for COc1ccc(-c2cc3nc(-c4ccccc4)cc(N4CCCC(O)C4)n3n2)cc1 (stereo not drawn) here?
**A.** inactive

**Q.** Which Potency does the source give for O=C(NCc1ccco1)/C(=C\c1cccs1)NC(=O)c1ccccc1 here?
**A.** inactive

**Q.** Which Potency does the source give for O=C(NC(=O)c1ccccc1)Nc1cccc(S(=O)(=O)N2CCCCC2)c1 here?
**A.** inactive

**Q.** Which Potency does the source give for Cc1ccc(S(=O)(=O)NCC(=O)OC(C)C(=O)NCc2ccc3c(c2)OCO3)cc1 (stereo not drawn) here?
**A.** inactive

**Q.** Which Potency does the source give for COc1ccccc1N1CCN(C(=O)CCC(=O)N2CCN(c3ccc(F)cc3)CC2)CC1 here?
**A.** inactive

**Q.** For O=C(CC1(O)C(=O)Nc2ccccc21)c1cccc(Br)c1 (stereo not drawn), which Potency is on record?
**A.** inactive

**Q.** With Cc1ccc(-n2nc3c(c2NC(=O)c2ccc4c(c2)OCO4)CS(=O)C3)c(C)c1 (stereo not drawn) as the compound, how does the Potency read?
**A.** inactive

**Q.** With Cc1[nH]c2ccc(C(=O)OC(C)C(=O)NC3CCCCC3C)cc2c1C (stereo not drawn) as the compound, how does the Potency read?
**A.** inactive

**Q.** With Cc1ccc(C)c(S(=O)(=O)Nc2ccccc2C(=O)Nc2cc(C)on2)c1 as the compound, how does the Potency read?
**A.** inactive

**Q.** Which Potency does the source give for CCC1=NN(C(=O)C(=O)Nc2ccc(OC)cc2)C(O)(C(F)(F)F)C1 (stereo not drawn) here?
**A.** inactive

**Q.** For CC(=O)COc1ccc2c(-c3cccc([N+](=O)[O-])c3)cc(=O)oc2c1, which Potency is on record?
**A.** inactive

**Q.** For COC(=O)CSc1nc(N2CCOCC2)c2c(c1C#N)CCCC2, which Potency is on record?
**A.** inactive

**Q.** Which Potency does the source give for COc1cc(OC)cc(C(=O)NC(C(=O)Nc2ccc3c(c2)CCC3)C(C)C)c1 (stereo not drawn) here?
**A.** inactive

**Q.** With CCc1ccccc1N(CC(=O)N1CCCC1)S(C)(=O)=O as the compound, how does the Potency read?
**A.** inactive

**Q.** With COc1ccc(CC(=O)NNS(=O)(=O)c2ccccc2[N+](=O)[O-])cc1OC as the compound, how does the Potency read?
**A.** inactive

**Q.** Which Potency does the source give for C[C@H](O)[C@@H]1C(=O)N2CCc3ccc(-c4cccc(F)c4)cc3[C@@H]2C[C@@H]1N(C)C(=O)C(C)(C)C here?
**A.** inactive

**Q.** For O=C(c1cc(COc2c(F)cccc2F)on1)N1CCc2ccccc2C1, which Potency is on record?
**A.** inactive

**Q.** For O=C(Nc1ccnn1C1CCN(CCCC2CCCC2)CC1)c1ccccc1, which Potency is on record?
**A.** inactive

**Q.** With CN1CCN(c2ccc(S(=O)(=O)N3CCOCC3)cc2NC(=O)CSCc2ccccc2)CC1 as the compound, how does the Potency read?
**A.** inactive

**Q.** Which Potency does the source give for COc1ccc(S(=O)(=O)N2CCN(Cc3ccccc3)CC2)c(C)c1 here?
**A.** inactive

**Q.** Which Potency does the source give for O=C(NC1CCCCC1)C(c1ccco1)N(C(=O)c1csnn1)c1cccc(Cl)c1 (stereo not drawn) here?
**A.** inactive

**Q.** For COc1ccccc1CCNC(=O)C(=O)NCC1OCCN1S(=O)(=O)c1ccc(OC)c(OC)c1 (stereo not drawn), which Potency is on record?
**A.** inactive

**Q.** Which Potency does the source give for O=C(Nn1cnnc1)c1ccc(Cl)cc1 here?
**A.** inactive

**Q.** With Cc1cccc(NC(=O)c2cc3c(=O)n4ccccc4nc3s2)c1 as the compound, how does the Potency read?
**A.** inactive

**Q.** For Cc1cccc(N2C(=O)c3cccc(Oc4ccc(Cl)cc4)c3C2=O)c1, which Potency is on record?
**A.** inactive

**Q.** Which Potency does the source give for Cc1ccc(NC(=O)C(C)S)cc1 (stereo not drawn) here?
**A.** inactive

**Q.** For CC(=O)NC(=S)Nc1ccc([N+](=O)[O-])cc1C, which Potency is on record?
**A.** inactive

**Q.** For CCOC(=O)C1=C(C)NC(C)=C(C(=O)OCC)C1C(=O)OCC(=O)NCCc1ccccc1, which Potency is on record?
**A.** 9.27 µM (active)

**Q.** Which Potency does the source give for COc1ccc(Nc2nc(-c3ccccc3)c(C(=O)Nc3cccnc3)s2)cc1 here?
**A.** inactive

**Q.** Which Potency does the source give for Cc1cccc(NC(=O)C2CCCN(S(=O)(=O)c3ccc4[nH]c(=O)ccc4c3)C2)c1 (stereo not drawn) here?
**A.** inactive

**Q.** Which Potency does the source give for Cc1cccc(C)c1NC(=O)c1c(O)c2ccccc2[nH]c1=O here?
**A.** inactive

**Q.** With CCCCn1c(N)c(N(CCC(C)C)C(=O)c2sc3nc4n(c(=O)c3c2C)CCC4)c(=O)[nH]c1=O as the compound, how does the Potency read?
**A.** inactive

**Q.** For CCN(C(=O)c1c(C)noc1C)c1c(N)n(Cc2ccccc2)c(=O)[nH]c1=O, which Potency is on record?
**A.** inactive

**Q.** With CC1CCCN(C(=O)c2ccc(CNc3c(N4CCCCC4)c(=O)c3=O)cc2)C1 (stereo not drawn) as the compound, how does the Potency read?
**A.** inactive

**Q.** Which Potency does the source give for Cc1ccc(N2C(=O)c3ccccc3C2(O)c2ccccc2)cc1 (stereo not drawn) here?
**A.** inactive

**Q.** With COCCN(C(=O)c1ccccc1OC)c1nnc(C)s1 as the compound, how does the Potency read?
**A.** inactive

**Q.** For CC1(C)S[C@@H]2[C@H](NC(=O)C(C(=O)O)c3ccccc3)C(=O)N2[C@H]1C(=O)O (stereo partly drawn), which Potency is on record?
**A.** inactive

**Q.** Which Potency does the source give for COc1ccc(OC)c(NC(=O)C2CCCN2C(=O)C2CCC(C)CC2)c1 (stereo not drawn) here?
**A.** inactive

**Q.** For COc1ccc(C2=Nc3ccccc3C2(O)CCN2C(=O)c3ccccc3C2=O)cc1 (stereo not drawn), which Potency is on record?
**A.** inactive

**Q.** With COc1ccc(C2=NS(=O)(=O)N(C)C(C(=O)NCc3ccccn3)=C2)cc1 as the compound, how does the Potency read?
**A.** inactive

**Q.** For O=C(COC(=O)c1cccc([N+](=O)[O-])c1)NNC(=O)c1cccs1, which Potency is on record?
**A.** inactive

**Q.** With O=C(Nc1ccc(S(=O)(=O)N2CCOCC2)cc1)c1cc(-c2ccccc2O)n[nH]1 as the compound, how does the Potency read?
**A.** inactive

**Q.** With CCN(CC)c1ccc(C=NCCc2ccc(S(N)(=O)=O)cc2)cc1 as the compound, how does the Potency read?
**A.** inactive

**Q.** With CCN(c1ccccc1)S(=O)(=O)c1ccc(NC(=O)c2ccco2)cc1 as the compound, how does the Potency read?
**A.** inactive

**Q.** With COc1ccc(CCNC(=O)COC(=O)CNS(=O)(=O)c2ccc(SC)c([N+](=O)[O-])c2)cc1 as the compound, how does the Potency read?
**A.** inactive

**Q.** With O=C(O)CCCC(=O)NCCCCc1ccccc1 as the compound, how does the Potency read?
**A.** inactive

**Q.** Which Potency does the source give for O=C(O)CNC(=S)N(Cc1ccccc1)Cc1cccnc1 here?
**A.** inactive

**Q.** Which Potency does the source give for O=C(CCCOc1ccc(Cl)cc1Cl)NCc1ccncc1 here?
**A.** inactive
